This is an account of results in PubChem BioAssay (NCATS).

Results filed as inconclusive are left out. Active and inactive are the calls of the source. Calls follow the shape of the dose curve; as a rule, active = well fitted cell-killing curve with a large enough effect; inconclusive = small, poorly fitted or top-dose-only effect; inactive = flat fitted curve, though single readings scatter.
Potency is read from the fitted curve at half-maximal effect.

A short description of this assay: Cell Viability - LYMP2-020 (AID 986). Also: nearly all actives have a fitted effect of over 55% in size.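 As to activity change, negative = viability loss: plate controls were DMSO only for no effect and tetraoctylammonium bromide at 92 µM for full effect.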 The note with it: series mostly up to 92.2 µM; activity change, negative = viability loss: at the top concentration. The source says:
NIH Chemical Genomics Center [NCGC]
NIH Molecular Libraries Screening Centers Network [MLSCN]
National Institutes of Environmental Health Sciences [NIEHS]
National Toxicology Program [NTP]
We have developed a 1536-well cell-based assay for quantitative high throughput screening (qHTS) against a number of cell lines to determine in vitro cytotoxicity of small molecules. This particular assay uses a human lymphoblastoid cell line (LYMP2-020) purchased from Coriell Institute for Medical Research.
NCGC Assay Protocol Summary:
The CellTiter-Glo luminescent cell viability assay (Promega) is a homogeneous method to measure the number of viable cells in culture. The end point readout of this assay is based on quantitation of intracellular ATP, an indicator of metabolic activity, using the luciferase reaction. Luciferase catalyzes the oxidation of beetle Luciferin to oxyluciferin and light in the presence of ATP. The luminescent signal is proportional to amount of ATP present.
Using the CellTiter-Glo luminescent cell viability assay, the amount of cellular ATP was measured in the lymphoblastoid cell line with complete culture medium following compound treatment for 24 hours. The assay was performed in opaque white Kalypsys 1536-well plates. In the screen, tetraoctylammonium bromide was used as positive control. Library compounds were measured for their ability to cause acute toxicity in the cell line, as reflected by a decrease in intracellular ATP levels, in a concentration-dependent manner. […] AC50 values were determined from concentration-response data modeled with the standard Hill equation.
qHTS protocol for CellTiter Glo lymphoblastoid cellular assay
[Step] [Parameter] [Value] [Description]
1. Reagent; 5 uL; 2500 lymphoblastoid cells/well
2. Time; 5 hr; 37 C incubation
4. Controls; 23 nL; Tetraoctylammonium bromide 6.4pM to 92 uM
5. Time; 24 hr; 37 C incubation
6. Reagent; 5 uL; CellTiter Glo reagent
7. Time; 30 min; Room Temperature
8. Detection; Luminescence; Viewlux plate reader
Keywords: cell viability, cytotoxicity, lymphoblastoid cell line, luminescence, NTPHTS, NTPHTS_NCGC, NIEHS, DSSTox, MLSMR, MLSCN, NIH Roadmap, qHTS, NCGC
`COc1ccc(CN(CCN(C)C)c2ccccn2)cc1`: the “activity change, negative = viability loss” value was -28.6% (inactive).
On the same count and under the same terms, the result for `COc1cc(Cc2cnc(N)nc2N)cc(OC)c1OC` reads -6.32% (inactive); that for `CCCCOCCOCCOCc1cc2c(cc1CCC)OCO2`, -3.45% (inactive); that for `Nc1nc(N)c2nc(-c3ccccc3)c(N)nc2n1`, -29.7% (inactive).
The same measure, in the same setting: as for `NC(=O)N1c2ccccc2C=Cc2ccccc21`, the figure is -3.8% (inactive); as for `CN=C(NC#N)NCCSCc1nc[nH]c1C`, -15.3% (inactive); as for `O=c1[nH]c(=O)n([C@H]2C[C@H](O)[C@@H](CO)O2)cc1Br`, -11.8% (inactive).
On the same count and under the same terms, the result for `CCCCNC(=O)NS(=O)(=O)c1ccc(C)cc1` reads -2.31% (inactive).
With `Nc1ncn([C@@H]2O[C@H](CO)[C@@H](O)[C@H]2O)c(=O)n1`, the Potency is 10 µM (active).
Regarding `NC(=Nc1ccccc1)Nc1ccccc1`, the “activity change, negative = viability loss” value is -10.3% (inactive).
